HCMV inh = human cytomegalovirus inhibition; HFF cells, HCMV-luciferase reporter, 72 h; stronger effect = lower value; activity change, negative = inhibition, % at 57.5 µM; actives 4.5% (n = 410,000); in the data active = activity change below about -60%; inconclusive = no clear call, values can overlap the other calls; inactive = above about -39%; note: % is set by controls: 0 for no effect and ±100 for the full control effect
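HFF cells seeded 16 h at 37C, treated with compounds, infected with luciferase-reporter HCMV at MOI 1 PFU/cell; luciferase read at 72 h post infection, normalized to buffer-only and Salinomycin controls.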
Pf growth 96h = inhibits malaria parasite growth, 96 h. AID 504834. actives 6.9% (n = 320,000). Potency, µM (top dose mostly 28.7 µM), for the others: at the highest dose activity change, negative = inhibition, actives largely listed as inhibitors. P. falciparum luciferase reporter growth, 96 h; note: potency is the fitted concentration of half-maximal effect; % is set by controls: 0 for no effect and ±100 for the full control effect
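96 h incubation, 37 C, 5% CO2, of luciferase-reporter P. falciparum-infected RBCs (2% hematocrit, 0.05% parasitemia final) with test compounds; endpoint luminescence.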
HCV inh = blocks hepatitis C virus | Huh7.5.1 HCVcc-Cre infection, luciferase reporter, 44 h | Potency, µM (series often up to 41.8 µM), inactives show top-dose activity change, negative = inhibition, hits mostly inhibitors | actives 3.4% (n = 340,000) | AID 651820; note: potency is the fitted concentration of half-maximal effect; % is set by controls: 0 for no effect and ±100 for the full control effect
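After 44 h co-culture of compound, cells and HCVcc-Cre (~0.5 moi), substrate is added for 15 min at room temperature and luciferase measured over 15 sec. Cells were seeded at 1,000/well and pre-cultured 4 h.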
Pf growth 48h = inhibits P. falciparum growth in the first generation, 48 h. P. falciparum luciferase growth in erythrocytes, 48 h. Potency, µM (series often up to 28.7 µM), for inactives: at the top dose activity change, negative = inhibition, usual class: inhibitors. actives 5.9% (n = 310,000); note: potency is the fitted concentration of half-maximal effect; % is set by controls: 0 for no effect and ±100 for the full control effect
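Read-out is firefly luciferase luminescence from an integrated reporter in P. falciparum, so falling signal marks reduced parasite growth. Infected erythrocytes were at 2% hematocrit and 0.1% parasitemia (final) in Albumax-supplemented RPMI 1640.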
Cycloheximide cs = counter-screen for Shiga toxin inhibitors: cycloheximide protein synthesis inhibition; cell reporter, cycloheximide protein synthesis inhibition counterscreen; max response, %; actives 12% (n = 300,000); AID 2314; in the data active = max response mostly above about 13%, no sharp cut-off; inactive = mostly below about 14%; note: read at 38.3 µM for the half of the compounds with a filed dose; 0% is about no effect
Shiga toxin inh = Shiga toxin inhibition | actives 9.2% (n = 290,000) | Vero cells, Shiga toxin protein synthesis inhibition reporter | AID 2315 | inhibition, % at 38.7 µM; in the data active = inhibition mostly above about 28%, no sharp cut-off; inactive = mostly below about 43%; note: 0% is about no effect
* = called active by the depositor; ? = inconclusive; / = no result given; [ ] = another dose, or the depositor's remark. Most compounds without a hit are left out; they make up all but 21% or so of the library. Unless noted, calls come from the whole dose curve; as a rule, active = well fitted inhibition curve with a large enough effect; inconclusive = small, poorly fitted or top-dose-only effect, or another doubt; inactive = no such curve, though single readings can be large or run the other way.

SMILES	HCMV inh	Pf growth 96h	HCV inh	Pf growth 48h	Cycloheximide cs	Shiga toxin inh
CC(CC(C)(C)C)CP(=O)(O)CC(C)CC(C)(C)C (stereo unspecified)	/	/	/	/	-7.8	-20.4
CS(=O)(=O)N1CCCC(c2nc(-c3ccc(S(=O)(=O)NCc4ccccc4)cc3)no2)C1 (stereo unspecified)	-94.8*	?	?	?	-2.4	-25.3
CC1=CC(C)(C)Nc2ccc(C)cc21	-4.3	?	12.5%	?	-5.9	-9.4
COc1ccc(C(=O)O)cc1Nc1nc2ccc(C)cc2n2cnnc12	-2.2	/	/	/	/	/
CCOC(=O)c1oc2ccccc2c1CSc1nnnn1-c1ccc(OC)cc1	31.8	11.7µM*	12.6%	4.8%	1.0	-6.9
COC(=O)C#CC(=O)OC	/	/	/	/	-5.1	-7.1
Cc1nc(-c2ccccc2)sc1C1(C)CC(c2c(Cl)cccc2Cl)=NO1 (stereo unspecified)	-10.9	-16.0%	-15.1%[8.37 µM]	-5.0%	20.1*	53.3*
O=C(CCC(=O)NC1CCCCC1)N/N=C/c1ccncc1	-33.9	-3.4%	5.7%	10.5%	-2.4	3.4
Cn1c(=O)c2c(-c3ccccc3)n3c(c2n(C)c1=O)C(c1ccc([N+](=O)[O-])cc1)Nc1ccccc1-3 (stereo unspecified)	-68.0*	/	/	/	/	/
O=C(Nc1ccc(S(=O)(=O)Nc2ncccn2)cc1)c1ccc(F)c(S(=O)(=O)N2CCOCC2)c1	20.9	-15.6%	5.5%	-7.4%	-2.3	-7.3
Cc1ccc(OCCCCN2CCCC(C)C2)c([N+](=O)[O-])c1 (stereo unspecified)	-18.8	?	?	?	-1.6	32.3
CCN(CC)S(=O)(=O)c1ccc(S(=O)(=O)Nc2cc3c(cc2C(C)=O)OCO3)cc1	50.6	11.7µM*	?	?	-9.2	-13.2
CCOC(=O)C1=C(O)CSC1=Nc1ccccc1	-34.1	13.5%	17.5%	30.9%	-3.3	-12.1
CCCN(CCC)S(=O)(=O)c1cc(Br)cc2c1N(C(=O)CC)CC2	-18.6	?	?	1.04µM*	0.5	-2.4
Cc1ccn2cc(C(=O)Nc3nnc(C)s3)nc2c1	18.7	4.15µM*	2.8%	63.0%	1.7	35.3
Cc1ccc(C)c(-c2nnc(NC(=O)c3ccc([N+](=O)[O-])o3)o2)c1	-74.1*	9.28µM*	?	9.28µM*	/	/
Nc1ccccc1-c1nc2ccccc2s1	26.3	9.28µM*	10.5%	68.3%	40.5*	106.1*
CC(C)C[C@H](NC(=O)c1nc[nH]c1C(=O)N1CCNCC1)C(=O)OC(C)(C)C	-19.2	91.0%	12.0%	-16.7%	/	/
O=C1COCCN1	/	/	/	/	-0.8	2.6
Cn1c(=O)c2c(nc(N3CCCCCC3)n2Cc2cccc3ccccc23)n(C)c1=O	?	0.0%	?	?	-3.4	3.0
COC(=O)c1ccc(CSc2ccc3nnc(-c4ccccn4)n3n2)o1	58.4	10.4µM*	17.1%	?	-2.1	7.6
CCC(CC)C(=O)Nc1cccc(C(=O)Nc2ccc(S(=O)(=O)Nc3ccc(C)cc3)cc2)c1	-97.4*	?	15.8µM*	?	-3.8	-5.2
Cc1oc(-c2ccccc2F)nc1Cn1c(SCc2ccccc2F)nc2ccncc21	7.1	/	/	/	/	/
O=C(Nc1c2c(nn1-c1ccc([N+](=O)[O-])cc1)CS(=O)(=O)C2)c1cccs1	-16.5	5.86µM*	8.7%	?	4.8	7.2
C[C@@H]1C=C[C@](Cc2ccccc2)(C(=O)NCC2CC2)N1C(=O)c1ccccc1	56.6	?	-9.7%[8.37 µM]	22.9%	70.3*	172.7*
SMILES	HCMV inh	Pf growth 96h	HCV inh	Pf growth 48h	Cycloheximide cs	Shiga toxin inh
Cc1cc(C)cc(Nc2cc(C(=O)NC3CCC(C)CC3)c3ccccc3n2)c1 (stereo unspecified)	25.0	/	/	/	/	/
Cc1ccc(OCC(=O)N/N=C\c2ccc(-c3cccc(C(=O)O)c3)o2)c(C)c1	11.0	-19.2%	19.7%	51.3%	74.1*	177.3*
O=C(c1ccc(F)cc1)c1cc2ccccc2o1	22.5	-20.7%	-19.8%	74.1%	25.8*	41.5*
CCOC(=O)c1nnn(-c2nonc2-n2cccc2)c1C	17.8	?	6.5%	?	9.2	-13.4
CC(C)Cn1cc(C(=O)NCc2cccs2)c2c3ccccc3n(C)c2c1=O	-18.4	8.28µM*	-3.2%	?	-5.9	-25.4
Cc1ccc(-c2nnc(N3CCC(C)CC3)c3ccccc23)cc1	-31.6	?	?	?	10.2	16.3
NC(=O)c1ccccc1NC(=S)NC(=O)CCc1ccccc1	?	46.1%	9.8%	5.1%	-2.1	17.1

From PubChem BioAssay
